Outcome data for 17 compounds are collected here from PubChem BioAssay (EPA / NIEHS).

Activity calls are given as the source filed them. The calls were made as follows: active = hit-call score of the fitted dose curve at least 0.9, where 1 is the maximum; inactive = score below 0.9.

Read-out in the experiment: Tissue Factor, F3 (gene 2152)
Nature of the experiment: BSK_CASM3C_TissueFactor: BioMAP Diversity Plus: CASM3C Assay for Tissue Factor Biomarker Activity (AID 2283052).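 Also: cell surface tissue factor protein level read by ELISA.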 The following applies: primary human coronary artery smooth muscle cells; actives raise or lower the signal.
As to `CC(Oc1cccc(Cl)c1)C(=O)O` (configuration not stated), the outcome was inactive.
The entry for `CCc1cccc(C)c1N(C(=O)CCl)C(C)COC` (configuration not stated) is “inactive”.
The entry for `Cc1nn(-c2cc(NS(C)(=O)=O)c(Cl)cc2Cl)c(=O)n1C(F)F` is “inactive”; for `N#CSCSC#N` it is “inactive”.
The entry for `Cc1ccn2nc(S(=O)(=O)Nc3c(F)cccc3F)nc2n1` is “inactive”; for `C[N+]1(C)CCCCC1` it is “inactive”.
As to `CCCOc1nn(C(=O)NS(=O)(=O)c2ccccc2C(=O)OC)c(=O)n1C`, the outcome was inactive.
The entry for `Nc1nc(N)nc(NC2CC2)n1` is “inactive”.
The entry for `Nc1c(Cl)cc([N+](=O)[O-])cc1Cl` is “inactive”; for `CCc1cccc(CC)c1N(COC)C(=O)CCl` it is “inactive”.
The entry for `CCCSP(=O)(OCC)Oc1ccc(Br)cc1Cl` (configuration not stated) is “inactive”.
For `S=C1NCCN1`, the result was inactive.
The entry for `CCOP(=S)(OCC)Oc1ccc([N+](=O)[O-])cc1` is “inactive”; for `CCC(=O)Nc1ccc(Cl)c(Cl)c1` it is “inactive”.
The entry for `CCCCOC(=O)c1ccccc1C(=O)O` is “inactive”; for `C#CC(C)(C)NC(=O)c1cc(Cl)cc(Cl)c1` it is “inactive”.
As to `COc1cc(OC)nc(Sc2cccc(Cl)c2C(=O)O)n1`, the outcome was inactive.
